Test [1] addresses Tyrosine-protein kinase SYK (Homo sapiens) (UniProt P43405). The following applies: at 10 µM.
Test [2] deals with T1, Serine/threonine-protein kinase TAO1 (Homo sapiens) (UniProt Q7L7X3).
T1 sequence (whole entry): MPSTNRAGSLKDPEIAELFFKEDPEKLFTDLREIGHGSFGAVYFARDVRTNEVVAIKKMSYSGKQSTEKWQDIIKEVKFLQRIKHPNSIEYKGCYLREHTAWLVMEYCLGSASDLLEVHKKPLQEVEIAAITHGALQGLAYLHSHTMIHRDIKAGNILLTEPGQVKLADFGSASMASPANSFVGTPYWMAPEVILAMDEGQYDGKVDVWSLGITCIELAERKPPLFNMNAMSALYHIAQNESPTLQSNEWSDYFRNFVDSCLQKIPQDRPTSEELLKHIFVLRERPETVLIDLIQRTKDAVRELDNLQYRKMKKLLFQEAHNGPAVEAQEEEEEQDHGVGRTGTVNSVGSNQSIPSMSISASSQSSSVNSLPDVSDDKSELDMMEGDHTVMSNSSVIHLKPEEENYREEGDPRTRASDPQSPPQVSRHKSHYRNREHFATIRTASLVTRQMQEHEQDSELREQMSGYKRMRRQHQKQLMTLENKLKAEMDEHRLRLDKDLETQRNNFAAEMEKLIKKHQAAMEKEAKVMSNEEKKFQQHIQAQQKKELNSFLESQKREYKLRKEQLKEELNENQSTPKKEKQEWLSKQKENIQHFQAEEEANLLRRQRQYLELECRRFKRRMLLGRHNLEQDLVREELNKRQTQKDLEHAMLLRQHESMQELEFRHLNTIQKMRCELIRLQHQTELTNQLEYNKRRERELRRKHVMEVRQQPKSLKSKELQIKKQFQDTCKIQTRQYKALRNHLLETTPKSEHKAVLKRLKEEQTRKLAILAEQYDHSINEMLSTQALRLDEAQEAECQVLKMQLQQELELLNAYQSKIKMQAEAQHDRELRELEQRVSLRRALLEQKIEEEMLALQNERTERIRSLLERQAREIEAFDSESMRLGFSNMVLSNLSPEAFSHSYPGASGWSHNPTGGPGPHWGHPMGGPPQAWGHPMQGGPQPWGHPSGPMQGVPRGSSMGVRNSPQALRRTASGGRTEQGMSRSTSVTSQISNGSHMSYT
The following applies: at 1 µM.

The target of test [3] is T1, Serine/threonine-protein kinase TAO1 (Homo sapiens). Conditions: at 10 µM.
Test [4] addresses T2, Serine/threonine-protein kinase TAO2 (Homo sapiens) (UniProt Q9UL54).
T2 sequence (whole entry): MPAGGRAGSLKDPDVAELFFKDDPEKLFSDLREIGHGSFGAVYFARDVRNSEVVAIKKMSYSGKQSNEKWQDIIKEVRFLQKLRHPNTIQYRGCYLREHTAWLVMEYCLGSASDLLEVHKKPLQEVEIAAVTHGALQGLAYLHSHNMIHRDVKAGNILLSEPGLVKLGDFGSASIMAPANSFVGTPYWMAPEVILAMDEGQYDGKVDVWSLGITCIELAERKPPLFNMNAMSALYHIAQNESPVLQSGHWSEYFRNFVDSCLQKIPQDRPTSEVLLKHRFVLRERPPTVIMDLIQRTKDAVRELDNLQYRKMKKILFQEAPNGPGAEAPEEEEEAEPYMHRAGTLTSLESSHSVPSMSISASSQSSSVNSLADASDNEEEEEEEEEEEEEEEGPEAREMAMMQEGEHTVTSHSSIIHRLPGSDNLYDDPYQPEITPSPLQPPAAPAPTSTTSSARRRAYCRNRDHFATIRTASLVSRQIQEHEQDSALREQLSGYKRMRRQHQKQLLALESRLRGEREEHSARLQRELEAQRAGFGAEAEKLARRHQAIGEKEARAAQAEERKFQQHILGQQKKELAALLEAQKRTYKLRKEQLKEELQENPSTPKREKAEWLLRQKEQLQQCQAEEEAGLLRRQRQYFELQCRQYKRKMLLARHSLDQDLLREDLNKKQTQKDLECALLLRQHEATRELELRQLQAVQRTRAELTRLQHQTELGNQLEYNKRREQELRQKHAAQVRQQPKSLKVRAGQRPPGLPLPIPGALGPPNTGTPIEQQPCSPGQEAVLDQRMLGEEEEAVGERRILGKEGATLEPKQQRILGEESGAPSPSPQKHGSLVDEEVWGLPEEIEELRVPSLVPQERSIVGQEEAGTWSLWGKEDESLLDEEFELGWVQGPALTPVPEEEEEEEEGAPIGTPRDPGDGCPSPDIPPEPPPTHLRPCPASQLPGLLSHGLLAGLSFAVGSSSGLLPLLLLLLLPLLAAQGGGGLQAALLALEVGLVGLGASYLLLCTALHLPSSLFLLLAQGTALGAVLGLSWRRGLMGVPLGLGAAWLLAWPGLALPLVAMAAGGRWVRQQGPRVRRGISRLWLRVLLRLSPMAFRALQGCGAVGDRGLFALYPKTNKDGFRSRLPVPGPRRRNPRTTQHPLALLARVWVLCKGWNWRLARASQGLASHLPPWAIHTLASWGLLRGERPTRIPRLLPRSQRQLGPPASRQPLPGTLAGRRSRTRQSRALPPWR
The following applies: at 1 µM.

For test [5], the target named is T3, Serine/threonine-protein kinase TBK1 (Homo sapiens) (UniProt Q9UHD2).
T3 sequence (whole entry): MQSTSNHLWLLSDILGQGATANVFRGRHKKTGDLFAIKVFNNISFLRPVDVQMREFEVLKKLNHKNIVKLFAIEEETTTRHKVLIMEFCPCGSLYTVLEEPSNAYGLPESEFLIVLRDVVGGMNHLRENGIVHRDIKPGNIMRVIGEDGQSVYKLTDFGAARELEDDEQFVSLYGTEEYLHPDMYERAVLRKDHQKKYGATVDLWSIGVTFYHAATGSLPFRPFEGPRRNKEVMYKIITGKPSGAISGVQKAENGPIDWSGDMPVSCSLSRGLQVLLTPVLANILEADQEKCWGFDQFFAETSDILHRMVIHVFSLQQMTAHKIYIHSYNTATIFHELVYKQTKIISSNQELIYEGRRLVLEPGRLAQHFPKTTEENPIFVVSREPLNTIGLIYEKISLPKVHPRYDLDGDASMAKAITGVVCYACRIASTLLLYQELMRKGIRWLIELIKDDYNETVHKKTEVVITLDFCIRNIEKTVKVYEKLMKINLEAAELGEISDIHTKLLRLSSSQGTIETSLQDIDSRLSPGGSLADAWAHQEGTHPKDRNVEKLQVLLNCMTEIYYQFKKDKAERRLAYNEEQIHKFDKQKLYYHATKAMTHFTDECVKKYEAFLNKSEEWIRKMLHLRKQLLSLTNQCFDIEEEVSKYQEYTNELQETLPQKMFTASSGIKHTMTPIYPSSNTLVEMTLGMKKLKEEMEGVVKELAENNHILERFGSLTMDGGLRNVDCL
Conditions: at 1 µM.

Test [6] addresses T3, Serine/threonine-protein kinase TBK1 (Homo sapiens). The following applies: at 10 µM.
Test [7] addresses T4, Inhibitor of nuclear factor kappa-B kinase subunit alpha (Homo sapiens) (UniProt O15111).
T4 sequence (whole entry): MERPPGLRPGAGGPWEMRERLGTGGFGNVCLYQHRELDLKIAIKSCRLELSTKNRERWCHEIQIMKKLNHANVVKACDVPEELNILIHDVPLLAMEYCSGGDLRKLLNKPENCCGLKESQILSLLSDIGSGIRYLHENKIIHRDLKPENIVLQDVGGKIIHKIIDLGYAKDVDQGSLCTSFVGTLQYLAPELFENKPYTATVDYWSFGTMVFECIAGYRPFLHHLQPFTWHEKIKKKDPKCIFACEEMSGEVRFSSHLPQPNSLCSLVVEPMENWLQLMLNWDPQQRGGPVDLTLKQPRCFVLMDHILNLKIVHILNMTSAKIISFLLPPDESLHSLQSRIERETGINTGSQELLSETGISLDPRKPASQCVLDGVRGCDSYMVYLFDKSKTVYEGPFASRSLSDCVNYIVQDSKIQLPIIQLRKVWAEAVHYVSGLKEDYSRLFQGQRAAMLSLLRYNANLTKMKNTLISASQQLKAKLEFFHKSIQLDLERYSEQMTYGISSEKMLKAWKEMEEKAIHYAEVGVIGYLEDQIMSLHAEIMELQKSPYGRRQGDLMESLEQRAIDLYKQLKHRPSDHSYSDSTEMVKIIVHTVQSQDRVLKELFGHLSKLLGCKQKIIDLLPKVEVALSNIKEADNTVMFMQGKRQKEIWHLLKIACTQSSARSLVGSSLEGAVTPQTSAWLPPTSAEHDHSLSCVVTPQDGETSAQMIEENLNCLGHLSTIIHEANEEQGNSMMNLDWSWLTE
Conditions: at 1 µM.

In test [8] the target is T4, Inhibitor of nuclear factor kappa-B kinase subunit alpha (Homo sapiens). Conditions: at 10 µM.
Test [9] concerns the target T5, Mitogen-activated protein kinase kinase kinase 7 (Homo sapiens) (UniProt O43318).
T5 sequence (whole entry): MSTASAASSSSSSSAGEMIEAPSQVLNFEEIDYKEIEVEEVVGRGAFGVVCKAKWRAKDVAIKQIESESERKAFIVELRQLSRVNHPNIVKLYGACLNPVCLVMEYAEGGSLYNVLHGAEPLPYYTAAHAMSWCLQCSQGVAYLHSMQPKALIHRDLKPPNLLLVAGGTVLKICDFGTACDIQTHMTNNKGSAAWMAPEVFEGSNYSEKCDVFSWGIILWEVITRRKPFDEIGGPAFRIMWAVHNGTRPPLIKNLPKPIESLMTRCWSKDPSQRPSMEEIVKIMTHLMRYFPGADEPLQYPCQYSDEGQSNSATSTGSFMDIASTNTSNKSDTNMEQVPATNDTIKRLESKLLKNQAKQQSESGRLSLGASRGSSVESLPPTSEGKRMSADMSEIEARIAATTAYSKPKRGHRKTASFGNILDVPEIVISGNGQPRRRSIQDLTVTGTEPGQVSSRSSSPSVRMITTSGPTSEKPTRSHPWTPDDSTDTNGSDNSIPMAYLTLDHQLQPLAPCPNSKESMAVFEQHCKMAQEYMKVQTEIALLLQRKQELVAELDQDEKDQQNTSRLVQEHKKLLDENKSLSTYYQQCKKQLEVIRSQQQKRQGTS
The following applies: at 1 µM.

Test [10] has as its target T5, Mitogen-activated protein kinase kinase kinase 7 (Homo sapiens). Conditions: at 10 µM.
Test [11] concerns the target T2, Serine/threonine-protein kinase TAO2 (Homo sapiens). Conditions: at 10 µM.
Test [12] has as its target T6, Serine/threonine-protein kinase TAO3 (Homo sapiens) (UniProt Q9H2K8).
T6 sequence (whole entry): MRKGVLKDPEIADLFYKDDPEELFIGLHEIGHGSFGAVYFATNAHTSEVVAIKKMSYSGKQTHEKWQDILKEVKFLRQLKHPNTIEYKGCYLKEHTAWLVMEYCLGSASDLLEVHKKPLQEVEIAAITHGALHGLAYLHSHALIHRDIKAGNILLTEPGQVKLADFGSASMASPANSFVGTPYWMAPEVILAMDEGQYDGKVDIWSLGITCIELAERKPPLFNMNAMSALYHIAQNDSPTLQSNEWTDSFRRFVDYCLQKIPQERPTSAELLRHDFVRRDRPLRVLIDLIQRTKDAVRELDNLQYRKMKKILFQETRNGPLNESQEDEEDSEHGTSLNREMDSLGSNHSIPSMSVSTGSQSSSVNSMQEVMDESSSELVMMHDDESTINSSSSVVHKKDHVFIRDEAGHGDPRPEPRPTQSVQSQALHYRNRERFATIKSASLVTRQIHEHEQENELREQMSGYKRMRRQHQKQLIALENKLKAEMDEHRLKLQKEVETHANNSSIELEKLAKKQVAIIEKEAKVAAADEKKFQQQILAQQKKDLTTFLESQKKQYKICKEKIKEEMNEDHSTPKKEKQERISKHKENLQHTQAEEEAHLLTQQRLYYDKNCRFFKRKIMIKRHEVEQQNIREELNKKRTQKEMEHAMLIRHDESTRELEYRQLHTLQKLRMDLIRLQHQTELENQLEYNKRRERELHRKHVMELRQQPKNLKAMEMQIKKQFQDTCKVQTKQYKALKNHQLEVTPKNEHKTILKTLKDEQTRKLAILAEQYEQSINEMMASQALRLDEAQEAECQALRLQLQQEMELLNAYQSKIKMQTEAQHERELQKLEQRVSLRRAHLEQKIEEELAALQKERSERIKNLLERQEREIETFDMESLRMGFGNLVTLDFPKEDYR
Conditions: at 1 µM.

Test [13] deals with T6, Serine/threonine-protein kinase TAO3 (Homo sapiens). The following applies: at 10 µM.
The target of test [14] is T7, TGF-beta receptor type-1 (Homo sapiens) (UniProt P36897).
T7 sequence (whole entry): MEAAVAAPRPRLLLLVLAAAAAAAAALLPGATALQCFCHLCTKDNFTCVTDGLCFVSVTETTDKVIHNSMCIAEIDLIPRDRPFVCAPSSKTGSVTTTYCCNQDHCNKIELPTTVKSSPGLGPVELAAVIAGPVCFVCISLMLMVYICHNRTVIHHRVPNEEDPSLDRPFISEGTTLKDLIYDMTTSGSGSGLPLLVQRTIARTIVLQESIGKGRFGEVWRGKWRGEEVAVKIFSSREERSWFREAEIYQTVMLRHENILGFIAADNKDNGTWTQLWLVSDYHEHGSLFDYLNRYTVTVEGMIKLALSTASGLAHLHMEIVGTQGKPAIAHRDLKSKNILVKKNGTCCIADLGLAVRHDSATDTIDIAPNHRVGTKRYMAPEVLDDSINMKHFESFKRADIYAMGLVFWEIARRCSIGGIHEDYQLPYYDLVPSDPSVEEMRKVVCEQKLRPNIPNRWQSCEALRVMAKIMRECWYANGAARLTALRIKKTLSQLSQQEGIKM
Conditions: at 1 µM.

Test [15] concerns the target T7, TGF-beta receptor type-1 (Homo sapiens). The following applies: at 10 µM.

`O=C1Nc2ccc(Br)cc2/C1=C\c1cc2c([nH]1)CCCC2`: the residual activity came out at 100% in [1]; 104% in [2]; 98% in [3]; 111% in test [4]; 59% in test [5]; 65% in [6]. Moreover, the residual activity is 102% in test [7] and 115% in [8].

With `c1ccc(-c2n[nH]c3c2oc2ccccc23)cc1`, the residual activity was determined as 82% in test [1]; 88% in test [9]; 100% in [10]; 72% in test [3]; 98% in [4]; 78% in [11]. Further, the residual activity in test [12] is 95%; in test [13], 73%; in test [5] it was 67%; in test [6], 55%; in test [14], 82%; in [15], 88%. The residual activity worked out at 97% in test [7] and 88% in test [8].

(Values after ChEMBL document CHEMBL2218924, “A broad activity screen in support of a chemogenomic map for kinase signalling research and drug discovery” (Biochem J, 2013).)
